The record followed here is PubChem BioAssay (EPA / NIEHS).

Read-out in test [1]: Macrophage colony-stimulating factor (MCSF), CSF1 (gene 1435)
The test is described as follows: BSK_hDFCGF_MCSF: BioMAP Diversity Plus: hDFCGF Assay for Macrophage colony-stimulating factor (MCSF) Biomarker Activity (AID 2283060). The note with it: primary human foreskin fibroblasts; actives raise or lower the signal. The method in brief:
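Primary human foreskin fibroblasts dosed with chemical; 24 h later, M-CSF quantified by ELISA; curves fitted in both directions vs DMSO negative control.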

Test [2] is described as follows: BSK_hDFCGF_SRB: Viability Assessment in the BioMAP Diversity Plus: hDFCGF Assay (AID 2283061).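 Further: cells exposed to compound for 24 h before the read.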 The note with it: primary human foreskin fibroblasts. The method in brief:
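Readout is SRB absorbance at 560 nm, reflecting total protein in parallel cultures of human foreskin fibroblasts harvested 24 h after chemical dosing. Activity was fitted bidirectionally relative to DMSO.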

Read-out in test [3]: TIMP metallopeptidase inhibitor 1 (TIMP1), TIMP1 (gene 7076)
The test is described as follows: BSK_hDFCGF_TIMP1: BioMAP Diversity Plus: hDFCGF Assay for TIMP metallopeptidase inhibitor 1 (TIMP1) Biomarker Activity (AID 2283062). The conditions noted are these: primary human foreskin fibroblasts; actives raise or lower the signal. The method in brief:
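Human skin fibroblasts (primary), hDFCGF system; compound exposure 24 h; TIMP-1 by ELISA; bidirectional fit vs DMSO negative control; overt cytotoxicity by SRB in parallel wells.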

Read-out in test [4]: Monokine induced gamma interferon (MIG), CXCL9 (gene 4283)
The test is described as follows: BSK_hDFCGF_MIG: BioMAP Diversity Plus: hDFCGF Assay for Monokine induced gamma interferon (MIG) Biomarker Activity (AID 2283063). The note with it: primary human foreskin fibroblasts; actives raise or lower the signal. The method, boiled down:
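Chemicals were added to primary human foreskin fibroblast cultures, which were sampled 24 h later. MIG levels were then quantified by ELISA and responses fitted in both directions relative to DMSO.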

Read-out in test [5]: Matrix Metallopeptidase 1 (MMP1), MMP1 (gene 4312)
In words: BSK_hDFCGF_MMP1: BioMAP Diversity Plus: hDFCGF Assay for Matrix Metallopeptidase 1 (MMP1) Biomarker Activity (AID 2283064). The note with it: primary human foreskin fibroblasts; actives raise or lower the signal. The method in brief:
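Human foreskin fibroblasts exposed to chemical for 24 h; MMP1 detected by ELISA, with DMSO as baseline for bidirectional fitting.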

Read-out in test [6]: Vascular cell adhesion molecule 1 (VCAM1), VCAM1 (gene 7412)
The test is described as follows: BSK_hDFCGF_VCAM1: BioMAP Diversity Plus: hDFCGF Assay for Vascular cell adhesion molecule 1 (VCAM1) Biomarker Activity (AID 2283065).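 On AC50: VCAM-1 protein level quantified by ELISA after 24 h chemical exposure.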 The conditions noted are these: primary human foreskin fibroblasts; actives raise or lower the signal. The method in brief: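 Human foreskin fibroblast primary cells, chemical exposure 24 h; VCAM-1 by ELISA; bidirectional fit, DMSO = negative control/baseline.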

Read-out in test [7]: Plasminogen activator inhibitor-1 (PAI1), SERPINE1 (gene 5054)
In words: BSK_hDFCGF_PAI1: BioMAP Diversity Plus: hDFCGF Assay for Plasminogen activator inhibitor-1 (PAI1) Biomarker Activity (AID 2283066). The conditions noted are these: primary human foreskin fibroblasts; actives raise or lower the signal. The method in brief: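 Fibroblasts from human foreskin were treated with test chemical. After 24 h, PAI-1 was measured by ELISA. Activity was fitted in both directions relative to DMSO.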

Read-out in test [8]: Intercellular Adhesion Molecule 1 (ICAM1), ICAM1 (gene 3383)
In words: BSK_KF3CT_ICAM1: BioMAP Diversity Plus: KF3CT Assay for Intercellular Adhesion Molecule 1 (ICAM1) Biomarker Activity (AID 2283067). The conditions noted are these: primary human keratinocytes with fibroblasts; actives raise or lower the signal. The method, boiled down: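 ICAM-1 levels are measured by ELISA 24 h after dosing a primary human co-culture of keratinocytes and foreskin fibroblasts. Activity in either direction is fitted relative to DMSO vehicle.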

Read-out in test [9]: Interferon-gamma inducible Protein 10 (IP10), CXCL10 (gene 3627)
The test is described as follows: BSK_KF3CT_IP10: BioMAP Diversity Plus: KF3CT Assay for Interferon-gamma inducible Protein 10 (IP10) Biomarker Activity (AID 2283068). The note with it: primary human keratinocytes with fibroblasts; actives raise or lower the signal. The method, boiled down:
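ELISA read-out of IP-10 after 24 h chemical dosing of human skin primary co-culture (keratinocytes, foreskin fibroblasts). Gain or loss of signal relative to DMSO, bidirectional curve fit.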

Test [10] can be described thus: BSK_KF3CT_SRB: Viability Assessment in the BioMAP Diversity Plus: KF3CT Assay (AID 2283069).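 Further: read 24 h after compound addition; fitted for both signal gain and loss against DMSO baseline.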 The conditions noted are these: primary human keratinocytes with fibroblasts. The method in brief: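 Overt cytotoxicity is assessed as total protein by sulforhodamine B staining in parallel human skin co-cultures at 24 h after dosing. DMSO serves as negative control and baseline.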

Read-out in test [11]: Interleukin-1 alpha (IL1a), IL1A (gene 3552)
In words: BSK_KF3CT_IL1a: BioMAP Diversity Plus: KF3CT Assay for Interleukin-1 alpha (IL1a) Biomarker Activity (AID 2283070). The note with it: primary human keratinocytes with fibroblasts; actives raise or lower the signal. The method in brief: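 Readout is IL-1a level by ELISA, compared bidirectionally with DMSO as baseline. Cells: human keratinocytes co-cultured with foreskin fibroblasts, harvested 24 h post-dose.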

Read-out in test [12]: TIMP metallopeptidase inhibitor 2 (TIMP2), TIMP2 (gene 7077)
In words: BSK_KF3CT_TIMP2: BioMAP Diversity Plus: KF3CT Assay for TIMP metallopeptidase inhibitor 2 (TIMP2) Biomarker Activity (AID 2283071). The conditions noted are these: primary human keratinocytes with fibroblasts; actives raise or lower the signal. The method in brief:
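Chemicals were dosed onto human skin primary co-cultures of keratinocytes and foreskin fibroblasts, and TIMP-2 was measured by ELISA after 24 hours. Activity in either direction was fitted relative to DMSO.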

Read-out in test [13]: Transforming growth factor beta 1 (TGFb1), TGFB1 (gene 7040)
In words: BSK_KF3CT_TGFb1: BioMAP Diversity Plus: KF3CT Assay for Transforming growth factor beta 1 (TGFb1) Biomarker Activity (AID 2283072). The note with it: primary human keratinocytes with fibroblasts; actives raise or lower the signal. The method in brief:
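KF3CT co-culture (keratinocytes + fibroblasts), 24 h exposure → TGF-b1 ELISA → bidirectional fit, DMSO = baseline. Parallel SRB total-protein staining (0.1% SRB, 10% TCA fixation, 560 nm) for cytotoxicity.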

Read-out in test [14]: C-C motif chemokine 2 (Homo sapiens) (UniProt P13500)
In words: BSK_KF3CT_MCP1: BioMAP Diversity Plus: KF3CT Assay for Monocyte Chemoattractant Protein 1 (MCP1/CCL2) Biomarker Activity (AID 2283073). The note with it: primary human keratinocytes with fibroblasts; actives raise or lower the signal. The method, boiled down:
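ELISA readout of MCP-1 after 24 h chemical dosing of a human skin primary co-culture of keratinocytes and foreskin fibroblasts. Activity was fitted in both directions against DMSO.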

Read-out in test [15]: urokinase plasminogen activator (uPA), PLAU (gene 5328)
The test is described as follows: BSK_KF3CT_uPA: BioMAP Diversity Plus: KF3CT Assay for urokinase plasminogen activator (uPA) Biomarker Activity (AID 2283075). The note with it: primary human keratinocytes with fibroblasts; actives raise or lower the signal. The method, boiled down:
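Values derive from bidirectional fitting against DMSO controls. Keratinocyte/foreskin fibroblast co-cultures received chemical; 24 h later uPA was detected by ELISA, with SRB total-protein staining in parallel wells for overt cytotoxicity.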

Read-out in the next test: CD40, CD40 (gene 958)
The test is described as follows: BSK_LPS_CD40: BioMAP Diversity Plus: LPS Assay for CD40 Biomarker Activity (AID 2283076). The note with it: primary human HUVEC with PBMC; actives raise or lower the signal. The method, boiled down: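 Cells were dosed, incubated 24 h, then assayed for CD40 by ELISA. Gain or loss of signal was analysed relative to DMSO controls. The culture paired human umbilical vein endothelium with peripheral blood mononuclear cells.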

Read-out in test [16]: E-selectin (Homo sapiens) (UniProt P16581)
In words: BSK_LPS_Eselectin: BioMAP Diversity Plus: LPS Assay for Eselectin Biomarker Activity (AID 2283077). The note with it: primary human HUVEC with PBMC; actives raise or lower the signal. The method in brief: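 Primary human vascular co-culture (endothelium plus PBMC) was dosed with chemical, then E-selectin quantified by ELISA at 24 h. Endpoint values derive from bidirectional curve fitting relative to DMSO.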

Read-out in test [17]: Interleukin-8 (IL8), CXCL8 (gene 3576)
In words: BSK_LPS_IL8: BioMAP Diversity Plus: LPS Assay for Interleukin-8 (IL8) Biomarker Activity (AID 2283078). The note with it: primary human HUVEC with PBMC; actives raise or lower the signal. The method, boiled down: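 Readout is IL-8 by ELISA, taken 24 h after compounds were added to LPS-stimulated endothelial/PBMC co-cultures. Both increases and decreases relative to DMSO control were scored through bidirectional fitting.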

A short description of test [18]: BSK_LPS_SRB: Viability Assessment in the BioMAP Diversity Plus: LPS Assay (AID 2283079).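 Further: total protein by sulforhodamine B absorbance as a cytotoxicity measure; measured one day after compound addition; fitted in both directions against DMSO so loss or gain of signal counts.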 The note with it: primary human HUVEC with PBMC. The method in brief: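 Readout is SRB absorbance at 560 nm (0.1% stain, TCA-fixed parallel cultures) as a total-protein cytotoxicity measure. Cells: primary human umbilical vein endothelium plus peripheral blood mononuclear cells, 24 h after chemical exposure; DMSO served as baseline.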

Read-out in test [19]: Matrix Metallopeptidase 9 (MMP9), MMP9 (gene 4318)
In words: BSK_KF3CT_MMP9: BioMAP Diversity Plus: KF3CT Assay for Matrix Metallopeptidase 9 (MMP9) Biomarker Activity (AID 2283074). The note with it: primary human keratinocytes with fibroblasts; actives raise or lower the signal. The method, boiled down:
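Values come from bidirectional fitting relative to DMSO of MMP-9 levels, which were measured by ELISA. Measurements were taken 24 h after chemical dosing of a keratinocyte and foreskin fibroblast co-culture.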

The source made the active and inactive calls. How the source made its calls: active means hit-call score of the fitted dose curve at least 0.9, where 1 is the maximum; inactive means score below 0.9.

Sequence of E-selectin (Homo sapiens) (P16581 whole entry, looked up): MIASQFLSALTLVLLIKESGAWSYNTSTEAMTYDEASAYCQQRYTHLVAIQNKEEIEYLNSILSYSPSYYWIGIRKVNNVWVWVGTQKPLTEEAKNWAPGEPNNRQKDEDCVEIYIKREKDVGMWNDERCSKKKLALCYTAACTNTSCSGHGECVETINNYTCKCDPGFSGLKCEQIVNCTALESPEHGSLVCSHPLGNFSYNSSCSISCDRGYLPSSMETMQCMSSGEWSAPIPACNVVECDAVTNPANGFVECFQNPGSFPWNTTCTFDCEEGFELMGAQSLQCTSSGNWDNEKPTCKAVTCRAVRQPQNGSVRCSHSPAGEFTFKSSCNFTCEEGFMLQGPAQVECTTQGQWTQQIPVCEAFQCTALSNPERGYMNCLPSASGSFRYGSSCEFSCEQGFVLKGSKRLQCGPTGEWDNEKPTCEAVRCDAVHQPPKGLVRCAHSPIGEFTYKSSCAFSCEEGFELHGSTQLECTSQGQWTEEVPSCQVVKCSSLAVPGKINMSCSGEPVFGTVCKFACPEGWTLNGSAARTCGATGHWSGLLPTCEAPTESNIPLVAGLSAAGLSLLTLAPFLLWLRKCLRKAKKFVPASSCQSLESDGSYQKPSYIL

As for `CCCCC=O`, the result in [1], in [2], in test [3], in test [4], in test [5] and in test [6] was inactive. Moreover, the outcome in test [7], in test [8], in test [9], in [10], in test [11] and in [12] was inactive. Also, the outcome is “inactive” in test [13]; “inactive” in test [14]; “inactive” in [15]; “inactive” with CD40, CD40 (gene 958); “inactive” in [16]; “inactive” in [17]. Further, the outcome in test [18] was inactive.

On to `CCCCCCCCCCCCCCC`, for which the outcome in test [1], in test [2], in [3], in [4], in test [5] and in [6] was inactive. For the same compound, the result in test [7], in test [8], in [9], in [10], in test [11] and in test [12] was inactive. Besides, the outcome was “inactive” in test [13]; “inactive” in test [14]; “inactive” in test [15]; “inactive” in the test with CD40, CD40 (gene 958); “inactive” in [16]; “inactive” in test [17]. In addition, the result in test [18] was inactive.

Take `Cc1[nH]nc2c1N=C(c1ccccc1Cl)c1cc([N+](=O)[O-])ccc1N2`: the result in test [1], in test [2], in test [3], in test [6], in test [8] and in test [9] was inactive. Moreover, the outcome in test [10], in test [11], in [12], in test [13], in [14] and in test [15] was inactive. Moreover, the concentration at half-maximal activity (AC50) in [4] is 31.1 µM (active); in test [5], 2.47 µM (active); in test [7], 5.16 µM (active); in the test with CD40, CD40 (gene 958), 4.82 µM (active); in test [16], 6.04 µM (active); in test [17], 7.23 µM (active). Moreover, the AC50 in test [18] is 2.08 µM (active).

For the compound `C=CC(=C)CC/C=C(\C)CCC=C(C)C`, the result in test [1], in [2], in test [3], in [4], in test [5] and in [6] was inactive. In addition, the outcome in test [7], in test [8], in [9], in test [10], in [11] and in test [12] was inactive. Also, the outcome in test [13] was “inactive”; in test [14], “inactive”; in test [19], “inactive”; in test [15], “inactive”; with CD40, CD40 (gene 958), “inactive”; in test [16] it was “inactive”. In addition, the outcome in [17] and in test [18] was inactive.

As to `Cc1ccc(C(=O)c2ccccc2)cc1`, the AC50 was 29.3 µM (active) in test [1]; 31.4 µM (active) in test [3]; 29.5 µM (active) in [4]; 30.7 µM (active) in [5]; 30.5 µM (active) in [6]; 20 µM (active) in [7]. Moreover, the AC50 in test [11] was 20 µM (active); in test [12], 30.3 µM (active); in test [13], 30.8 µM (active). In addition, the result in test [2], in test [8], in test [9], in [10], in test [14] and in test [19] was inactive. Further, the outcome in test [15] was “inactive”; with CD40, CD40 (gene 958) it was “inactive”; in test [16], “inactive”; in [17], “inactive”; in test [18], “inactive”.

With `O=C(CCCN1CCC(O)(c2ccc(Cl)cc2)CC1)c1ccc(F)cc1`, the outcome in test [1], in test [2], in test [3], in test [4], in test [5] and in [6] was inactive. The outcome in test [7], in test [8], in test [9], in [10], in test [11] and in test [12] was inactive. The outcome is “inactive” in test [13]; “inactive” in test [14]; “inactive” in test [15]; “inactive” in the test with CD40, CD40 (gene 958); “inactive” in test [17]; “inactive” in test [18]. Further, the concentration at half-maximal activity (AC50) in test [16] was 1.67 µM (active).
